Pf Dd2 inh: qHTS Primary assay for Inhibitors of Plasmodium falciparum Dd2 growth in vitro. Potency, µM (titrated, usually from 28.9 µM), for the others: at the highest dose activity, negative = inhibition, usual class: inhibitors. P. falciparum Dd2 growth, SYBR Green, 72 h. hit rate 4.3% among 120,000. AID 1347417, 2020; active = well fitted inhibition curve with a large enough effect;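 note: plate controls were DMSO vehicle for no effect and reference drug for full effect; nearly all actives have a fitted effect of over 65% in size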
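Readout: SYBR Green fluorescence, 485 nm excitation, 535 nm emission, after ~16 h lysis at 37C. Before that, Dd2-infected red cells (2.5% hematocrit) grew 72 h with compound, 29 uM top final concentration.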
* hit, by the source's call; [ ] = another dose, or the depositor's remark. Only a selection was taken, and hits are over-represented in it overall. Potency is the fitted concentration of half-maximal effect.

`COc1cccc(CN2CC[C@H]3COC(=O)N3c3ccc(OC)cc3C2)c1` gave Pf Dd2 inh 11%[44.1 µM].
COCCn1ncc(N2CCC(NC(=O)c3ccc(OC)c(F)c3)CC2)cc1=O was read as Pf Dd2 inh -23%.
CCN(CC)c1cc(CCC(=O)NCCCN2CCN(C)CC2)ccn1 was read as Pf Dd2 inh 13%.
COc1ccc(CN2CCCCC23Cc2ccccc2CNC3=O)cc1OC (stereo not drawn) was read as Pf Dd2 inh -17%.
Screening COCCc1nncn1C1CCN(S(=O)(=O)c2ccc(F)cc2)CC1 returned Pf Dd2 inh 13%.
Screening CC(C)c1ccc(CC(=O)N2CCCc3ncc(C(=O)Nc4cccc(C(F)(F)F)c4)cc32)cc1 returned Pf Dd2 inh inactive.
CCN1CCN(CCNC(=O)C2N(C(C)C)C(=O)C23CCCCC3)CC1 (stereo not drawn) was read as Pf Dd2 inh 12%.
`CCCCn1cc(S(=O)(=O)c2ccc(OC)cc2)c(=O)c2cc(F)c(N3CCOCC3)cc21` gave Pf Dd2 inh 11µM*.
`O=C1NCCCCCCN(Cc2ccncc2)[C@@H]2CN(C(=O)c3cccnc3)CC[C@@H]12` gave Pf Dd2 inh -16%.
CCn1ncnc1C1CC(=O)Nc2cc(OC)c(NC(=O)CC(C)C)cc21 (stereo not drawn) was read as Pf Dd2 inh 2%.
CCCN1C(=O)c2[nH]nc(-c3ccccc3O)c2C1c1cccc(OCc2ccccc2)c1 (stereo not drawn) was read as Pf Dd2 inh 4.5µM*.
Screening NC[C@H]1O[C@@H](CO)[C@@H](O)[C@H]1N1CCN(c2ncccn2)CC1 returned Pf Dd2 inh -2%[44.1 µM].
Screening CCOC(=O)c1ccc(NC(=O)c2cn(-c3ccccc3)nc2-c2ccc(Br)cc2)cc1 returned Pf Dd2 inh 1%.
`COc1ccc(C(CC(=O)NCCc2ccc(OC)c(OC)c2)c2c[nH]c3ccccc23)c(OC)c1` (stereo not drawn) gave Pf Dd2 inh 11µM*.
`CC(=O)NCCCC(=O)N1CCOC2(CCN(C(=O)C3CCN(C)CC3)CC2)C1` gave Pf Dd2 inh 7%.
COc1ccc(CNC(=O)NC2CCc3nnc(C4CC4)n3CC2)cc1 (stereo not drawn) was read as Pf Dd2 inh inactive.
`COCCN(CCOC)S(=O)(=O)c1ccc(C(=O)Nc2sc3c(c2C(=O)OC)CCN(C)C3)cc1` gave Pf Dd2 inh 11µM*.
O=C(Nc1cc(Cl)ccc1Cl)c1cc2nc(-c3ccc4c(c3)OCO4)cc(C(F)(F)F)n2n1 was read as Pf Dd2 inh 38%.
Screening CCC(=O)N1Cc2ccccc2CC2(CCN(Cc3ccncc3)C2)C1 (stereo not drawn) returned Pf Dd2 inh -24%.
CCC(C)NC(=O)C1CC(c2ccccc2)CN(C(=O)c2ccc(OC)cc2)C1 (stereo not drawn) was read as Pf Dd2 inh inactive.
COCCNC(=O)[C@H]1C[C@H](Oc2cccnc2)CN1C(=O)NCc1ccc(C)cc1 was read as Pf Dd2 inh 12%.
For COc1ccccc1N1CCN(C(=O)c2cc(-c3ccccc3O)on2)CC1 the results were Pf Dd2 inh 10%.
`COCCC(=O)N1CCc2c(n(CCOc3ccccc3)n(-c3ccccc3)c2=O)C1` gave Pf Dd2 inh 23%[44.1 µM].
Screening COc1ccc(-n2ncc(C(C)NC(=O)Cc3ccc4c(c3)OCO4)c2C)cc1 (stereo not drawn) returned Pf Dd2 inh inactive.
Screening COc1ccc(C(=O)N2CCC(Cn3c(C)cnc3C3CCC3)CC2)c(OC)c1 returned Pf Dd2 inh -26%.
O=[S+]1([O-])NCC2(CCCN(Cc3ccc(F)cc3)C2)Nc2ccccc21 (stereo not drawn) was read as Pf Dd2 inh inactive.
`COc1cc(Cl)ccc1-c1nc(C2CC(=O)N(C3CCCCC3)C2)no1` (stereo not drawn) gave Pf Dd2 inh 21%.
Screening Cc1noc(-c2cccc(OC3CN(C(=O)Cc4ccccc4)C3)c2)n1 returned Pf Dd2 inh 3%[5.79 µM].
Screening Cc1cc(Cl)ccc1NC(=O)N1CCCC1c1nncn1-c1ccccc1 (stereo not drawn) returned Pf Dd2 inh -6%.
Screening O=C(NCc1nnc2n1C(C(=O)NCc1ccc3c(c1)OCO3)CC2)C1CC1 (stereo not drawn) returned Pf Dd2 inh 16%.
For Cc1nc(C)c(C(=O)N2CCC(Cc3noc(-c4ccccc4)n3)C2)s1 (stereo not drawn) the results were Pf Dd2 inh -26%.
`CC(C)NC[C@H]1O[C@@H]2C[C@@H](CC(=O)N3CCC(F)(F)C3)O[C@@H]2[C@@H]1O` gave Pf Dd2 inh 23%[44.1 µM].
For Cc1cccc(-n2ncc(C(=O)Nc3ccc4c(c3)OCO4)c2C2CCN(C(=O)OC(C)(C)C)CC2)c1 the results were Pf Dd2 inh 10µM*.
`CC(C)(C)C1CCc2c(sc(NC(=O)C3c4ccccc4Oc4ccccc43)c2C(N)=O)C1` (stereo not drawn) gave Pf Dd2 inh 13µM*.
`O=C([C@@H]1C[C@H](Oc2ccccc2)CN1S(=O)(=O)c1ccccc1)N1CCCC1` gave Pf Dd2 inh -9%.
`O=C(c1cnccn1)N1CCN(c2cc(-c3ccc(Cl)cc3)[nH]n2)CC1` gave Pf Dd2 inh inactive.
Screening O=C(Cc1ccsc1)N1CCCC(Cc2nc(C3CCOCC3)no2)C1 (stereo not drawn) returned Pf Dd2 inh -23%.
`COc1ccc(-c2nc3c(c(-c4ccccc4)n2)CN([S+](=O)([O-])c2c(C)noc2C)CC3)cc1` gave Pf Dd2 inh 19%.
Cc1ccc(O)c(NC(=O)c2ccc(Br)c(S(=O)(=O)N3CCCCC3)c2)c1 was read as Pf Dd2 inh 6.3µM*.
`Cc1cc(C(=O)N2C[C@@H](CN3CCOCC3)[C@@H](CO)C2)cs1` gave Pf Dd2 inh 11%.
For NCc1cccc(-c2ccc3c(c2)C(=O)N2CC[C@H](NC(=O)c4cccc(F)c4)[C@H]2C(=O)N3)c1 the results were Pf Dd2 inh inactive.
Screening COc1ccc(N2Cc3c(ncnc3N3CCCN(C(C)=O)CC3)N(C)CC2=O)cc1 returned Pf Dd2 inh 21%.
For CC(=O)c1cccc(Nc2c3c(nc4nc(-c5cccs5)nn24)CCCC3)c1 the results were Pf Dd2 inh 11µM*.
Screening CCN1CCN(c2cc(C)c3cc(NC(=O)c4cc(OC)cc(OC)c4)ccc3n2)CC1 returned Pf Dd2 inh 0.4µM*.
COc1cccc(C(=O)N2CCCC(c3nn(-c4ccccc4)c(=O)[nH]3)C2)c1 (stereo not drawn) was read as Pf Dd2 inh -4%.
CC(C)(C)NC(=O)N1CCCCCCNC(=O)[C@@H]2C[C@@H](C(=O)N3CCc4ccccc4C3)C[C@@H]21 was read as Pf Dd2 inh 4.5µM*.
For CNC(=O)[C@@H]1CN(C(=O)NCc2ccccc2)C[C@H]1c1nc(C)no1 the results were Pf Dd2 inh -10%.
For COc1cc(NC(=O)Cn2c(N3CCc4ccccc4C3)nc(C)cc2=O)cc(OC)c1OC the results were Pf Dd2 inh -23%.
`COc1ccc2sc(N(Cc3cccnc3)C(=O)CCc3ccccc3)nc2c1` gave Pf Dd2 inh -7%.
COc1ccc(C(=O)N2CCC3(CC2)NC(=O)N(c2ccccc2Cl)N3)cc1F was read as Pf Dd2 inh -5%.
For O=C1CCCN1CCCn1ccnc1-c1cc2n(n1)CCCNC2 the results were Pf Dd2 inh 4%.
For CCN(CC)c1cc2c(cc1F)c(=O)c(S(=O)(=O)c1cccc(C)c1)cn2C the results were Pf Dd2 inh 9%.
